# “And” between values parts separate entries of the source, which are not always exact repeats. Equal entries are not always repeated. Results filed as inconclusive are left out. Entries that show only a call come without a potency. Some structures have more than one record in an assay (separate samples or runs), and their calls can disagree. The source made the active and inactive calls. Calls follow the shape of the dose curve; as a rule, active = well fitted curve in the direction sought with a large enough effect in the repeat runs; inconclusive = weak or mixed curves; inactive = no such curve, though single readings can be large; an effect the other way counts as inactive or inconclusive.
# Experiments:
# [1] = qHTS assay to identify small molecule agonists of the RXR signaling pathway - cell viability counter screen (AID 1159529); also: nearly all actives have a fitted effect of over 50% in size; also: potency is read from the fitted curve at half-maximal effect
# Outline: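 Tox21 10K compounds were tested for cytotoxicity against GeneBLAzer RXR-alpha HEK 293T cells grown in 2% charcoal-stripped FBS. Exposure lasted 16 hr at 37 C, 5% CO2; viability read by CellTiter-Glo luminescence.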
# [2] = qHTS assay to identify small molecule antagonists of the retinoid acid receptor (RAR) signaling pathway - cell viability counter screen (AID 1159551); also: nearly all actives have a fitted effect of over 35% in size; also: potency is read from the fitted curve at half-maximal effect
# Outline: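 Luminescent ATP quantitation (CellTiter-Glo) gave cell viability in C3RL4 cells exposed to test chemicals for 6 h at 37 C alongside 1 uM final retinol.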
# [3] = qHTS assay to identify small molecule antagonists of the retinoic acid receptor (RAR) signaling pathway (AID 1159552; also: nearly all actives have a fitted effect of over 50% in size; also: potency is read from the fitted curve at half-maximal effect)
# Outline: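 Overnight-plated C3RL4 reporter cells get compound, then retinol to 1 uM final; plates sit 6 hr at 37 C, 5% CO2. A luciferase reagent is added and light output recorded after 30 min at room temperature.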
# [4] = qHTS assay to identify small molecule agonists of the retinoic acid receptor (RAR) signaling pathway (AID 1159553); also: potency is read from the fitted curve at half-maximal effect
# Outline: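 Luminescence from a RARE-driven luciferase reporter in C3RL4 cells served as the read-out, measured after 30 min with detection reagent at room temperature. Compounds in DMSO were applied for 6 hr at 37 C following overnight seeding.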
# [5] = qHTS assay to identify small molecule antagonists of the estrogen related receptor (ERR) signaling pathway - cell viability counter screen (AID 1224818);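 also: series mostly up to about 46 µM; viability measured after 17.5 h of compound exposure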
# Outline: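 Multiplexed counter screen to separate cytotoxic compounds from true ERR modulators. ERR cells received DMSO-dissolved compounds after a 6 h pre-incubation, were exposed 17.5 h at 37 C, then assayed with CellTiter-Fluor fluorescence.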
# [6] = qHTS assay to identify small molecule agonists of the estrogen related receptor (ERR) signaling pathway (AID 1224820)
# Outline: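 Quantitative HTS of the LOPAC library used NTP ERR reporter cells treated 18 h at 37 C. Signal is luminescence after One-Glo addition and a 30 min room-temperature incubation.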
# [7] = qHTS assay to identify small molecule antagonists of the estrogen related receptor signaling pathway with the pleiotropic PPARgamma coactivator (PGC) cell viability counter screen (AID 1224822;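 also: series mostly up to about 46 µM; viability read after 17.5 h compound exposure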)
# Outline: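 Cells: PGC/ERR, 2,000/well, 1536-well format. Pre-incubation 6 h, 37 C/5% CO2. Compound exposure 17.5 h, 37 C. Detection: CellTiter-Fluor, 30 min, fluorescence.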
smiles,measurement,setting,value
CCOc1ccc(C(C)(C)COCc2cccc(Oc3ccccc3)c2)cc1,Potency,[1],inactive
same,Potency,[2],inactive
O=C(NC(=O)c1c(F)cccc1F)Nc1cc(Cl)c(Oc2ncc(C(F)(F)F)cc2Cl)c(Cl)c1,Potency,[1],inactive
same,Potency,[2],inactive
O=C1C(=O)c2cccc3cccc1c23,Potency,[1],inactive
same,Potency,[2],inactive
O=S1(=O)OC(c2cc(Br)c(O)c(Br)c2)(c2cc(Br)c(O)c(Br)c2)c2ccccc21,Potency,[1],inactive
same,Potency,[2],19.9 µM (active)
same,Potency,[3],25 µM (active)
CC(=O)CCC(C)=O,Potency,[1],inactive
same,Potency,[2],inactive
CCOc1nc(F)cc2nc(S(=O)(=O)Nc3c(Cl)cccc3Cl)nn12,Potency,[1],inactive
same,Potency,[2],inactive
CCc1ccc(C(=O)NN(C(=O)c2cc(C)cc(C)c2)C(C)(C)C)cc1,Potency,[1],inactive
same,Potency,[2],inactive
same,Potency,[3],inactive
same,Potency,[4],inactive
CCOP(=S)(OCC)SCSCC,Potency,[1],inactive
same,Potency,[2],inactive
CC(=O)C(C)(C)C,Potency,[1],inactive
same,Potency,[2],inactive
same,Potency,[3],inactive
same,Potency,[4],inactive
C[C@@H]1CC[C@H]2[C@@H](C)C(=O)O[C@@H]3O[C@@]4(C)CC[C@@H]1[C@]32OO4,Potency,[1],inactive
same,Potency,[2],inactive
IC(I)=C(I)I,Potency,[1],12.3 µM (active)
same,Potency,[2],30.6 µM (active)
same,Potency,[3],2.73 µM (active)
CCOP(=S)(OCC)SCn1nnc2ccccc2c1=O,Potency,[1],inactive
same,Potency,[2],inactive
same,Potency,[3],inactive
same,Potency,[4],inactive
Clc1ccc(C2(Cn3cncn3)CC(Br)CO2)c(Cl)c1 (stereo not drawn),Potency,[1],inactive
same,Potency,[2],inactive
O=C(Nc1ccccc1)Nc1cnns1,Potency,[1],inactive
same,Potency,[2],inactive
same,Potency,[3],inactive
same,Potency,[4],inactive
O=Cc1ccc2c(c1)OCO2,Potency,[1],inactive
same,Potency,[2],inactive
same,Potency,[3],inactive
same,Potency,[4],inactive
O=C(CBr)Nc1ccc(Cl)cc1C(=O)c1ccccc1F,Potency,[1],inactive
same,Potency,[2],inactive
O=C1NCN(c2ccccc2)C12CCN(CCCOc1ccc(F)cc1)CC2,Potency,[1],inactive
same,Potency,[2],inactive
O=S1OC[C@@H]2[C@H](CO1)[C@]1(Cl)C(Cl)=C(Cl)[C@@]2(Cl)C1(Cl)Cl (stereo partly drawn),Potency,[1],49 µM (active)
same,Potency,[2],inactive
same,Potency,[3],inactive
N#CCC#N,Potency,[1],inactive
same,Potency,[2],inactive
CCOP(=S)(OCC)Oc1nc(Cl)c(Cl)cc1Cl,Potency,[1],21.9 µM (active) and 49 µM (active)
same,Potency,[2],61.3 µM (active) and inactive
CCOC(=O)[C@]1(c2ccccc2)Oc2ccccc2[C@@H]1N,Potency,[1],inactive
same,Potency,[2],inactive
same,Potency,[3],inactive
same,Potency,[4],inactive
CCO[C@H]1O[C@@H]2OC3(C)CC[C@H]4[C@H](C)CC[C@@H]([C@H]1C)[C@@]24OO3,Potency,[1],inactive
same,Potency,[2],inactive
same,Potency,[3],inactive
same,Potency,[4],inactive
BrCCCCBr,Potency,[1],inactive
same,Potency,[2],inactive
same,Potency,[3],inactive
same,Potency,[4],inactive
O=C1c2ccccc2C(=O)C1C(=O)C(c1ccccc1)c1ccccc1,Potency,[1],inactive
same,Potency,[2],inactive
same,Potency,[3],inactive
same,Potency,[4],inactive
CCOS(C)(=O)=O,Potency,[1],inactive
same,Potency,[2],inactive
same,Potency,[3],inactive
same,Potency,[4],inactive
O=C1CN=C(c2ccccc2)c2cc(Cl)ccc2N1CC1CC1,Potency,[1],inactive
same,Potency,[2],inactive
same,Potency,[3],inactive
same,Potency,[4],inactive
NS(=O)(=O)C(F)(F)C(F)(F)C(F)(F)C(F)(F)C(F)(F)C(F)(F)C(F)(F)C(F)(F)F,Potency,[1],inactive
same,Potency,[2],inactive
same,Potency,[3],inactive
same,Potency,[4],inactive
O=C(NCc1cccnc1)Nc1ccc([N+](=O)[O-])cc1,Potency,[1],inactive
same,Potency,[2],inactive
same,Potency,[3],inactive
same,Potency,[4],inactive
OC(c1ccc(Cl)cc1)(c1ccc(Cl)cc1)c1cccnc1,Potency,[1],inactive
same,Potency,[2],inactive
same,Potency,[3],inactive
same,Potency,[4],inactive
CN(C)c1ccc(N(C)C)cc1,Potency,[1],inactive
same,Potency,[2],inactive
same,Potency,[3],inactive
same,Potency,[4],12.2 µM (active)
CC(O)(CS(=O)(=O)c1ccc(F)cc1)C(=O)Nc1ccc(C#N)c(C(F)(F)F)c1 (stereo not drawn),Potency,[1],22.7 µM (active)
same,Potency,[2],inactive
same,Potency,[3],inactive
same,Potency,[4],inactive
same,outcome,[5],inactive
same,outcome,[6],inactive
same,Potency,[7],inactive
C=CC(=O)OC(C)(C)C,Potency,[1],inactive
same,Potency,[2],inactive
same,Potency,[3],inactive
same,Potency,[4],inactive
[O-][Cl+]O,Potency,[1],inactive
same,Potency,[2],inactive
same,Potency,[3],inactive
same,Potency,[4],inactive
CCCCCCCCCC(=O)O[C@H]1CC[C@H]2[C@@H]3CCC4=CC(=O)CC[C@@H]4[C@H]3CC[C@]12C,Potency,[1],inactive
same,Potency,[2],inactive
same,Potency,[3],inactive
same,Potency,[4],inactive
CCCC(=O)Cl,Potency,[1],inactive
same,Potency,[2],inactive
same,Potency,[3],inactive
same,Potency,[4],inactive
CN1C[C@H](CNC(=O)OCc2ccccc2)C[C@@H]2c3cccc4c3c(cn4C)C[C@H]21,Potency,[1],inactive
same,Potency,[2],inactive
same,Potency,[3],inactive
same,Potency,[4],inactive
COc1nn(C(=O)NS(=O)(=O)c2ccccc2OC(F)(F)F)c(=O)n1C,Potency,[1],inactive
same,Potency,[2],inactive
same,Potency,[3],inactive
same,Potency,[4],inactive
COC(C)(C)CCC[C@H](C)C/C=C/C(C)=C/C(=O)OC(C)C,Potency,[1],inactive
same,Potency,[2],inactive
same,Potency,[3],inactive
same,Potency,[4],inactive
CCCN(CCC)c1c([N+](=O)[O-])cc(S(C)(=O)=O)cc1[N+](=O)[O-],Potency,[1],inactive
same,Potency,[2],inactive
same,Potency,[4],inactive
COc1c(C(C)(C)C)cc([N+](=O)[O-])c(C)c1[N+](=O)[O-],Potency,[1],inactive
same,Potency,[2],inactive
same,Potency,[3],inactive
same,Potency,[4],inactive
CCOC(=O)COc1cc(-c2nn(C)c(OC(F)F)c2Cl)c(F)cc1Cl,Potency,[1],inactive
same,Potency,[2],inactive
same,Potency,[3],inactive
same,Potency,[4],inactive
S=C=NCc1ccccc1,Potency,[1],inactive
same,Potency,[2],inactive
same,Potency,[3],inactive
same,Potency,[4],69.3 µM (active)
